Laboratory results as given in PubChem BioAssay AID1159580 (chemical genetic matrix, 2015).
Screen size: about 5,500 compounds; about 2,000 (36%) were called active. Not shown: some 18% with an inconclusive outcome. No stated cut-off is given here; in the data, active means normalized growth mostly below about 0.91 (no sharp cut-off); inconclusive means no clear call, values can overlap the other calls; inactive means mostly above about 0.92. The list shows a part of the results.

Test: chemical genetic growth profiling, strain panel (AID 1159580);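 further: tested at 20 µM; growth read once vehicle control cultures reached saturation at 30 °C; 1 = growth at the plate median or of vehicle wells; lower values mean less growth of the strain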
Settings: growth OD

Measured: normalized growth

CC(C)=CCc1c(O)cc2occ(-c3ccc4c(c3)OCO4)c(=O)c2c1O
inactive: S. cerevisiae deletion strains, locus YJR066W, strain TOR1, hits give low values 0.832 | S. cerevisiae deletion strains, locus YJR075W, strain HOC1, hits give low values 0.994 | S. cerevisiae deletion strains, locus YKL068W, hits give low values 1.01 | S. cerevisiae deletion strains, locus YKL085W, strain MDH1 (second series), hits give low values 1 | S. cerevisiae deletion strains, locus YKL085W, strain MDH1, hits give low values 1 | S. cerevisiae deletion strains, locus YKL160W, strain elf1, hits give low values 0.934 | S. cerevisiae deletion strains, locus YKL190W, strain CNB1, hits give low values 1.01 | S. cerevisiae deletion strains, locus YKR001C, strain vps1, hits give low values 1.03 | S. cerevisiae deletion strains, locus YKR026C, strain gcn3, hits give low values 0.992 | S. cerevisiae deletion strains, locus YKR091W, strain srl3, hits give low values 1 | S. cerevisiae deletion strains, locus YLL026W, hits give low values 0.984 | S. cerevisiae deletion strains, locus YLL041C, strain sdh2, hits give low values 0.991 | S. cerevisiae deletion strains, locus YLR039C, strain RIC1, hits give low values 1.06 | S. cerevisiae deletion strains, locus YLR058C, strain SHM2, hits give low values 1.02 | S. cerevisiae deletion strains, locus YLR102C, strain apc9, hits give low values 1.03 | S. cerevisiae deletion strains, locus YLR258W, strain gsy2, hits give low values 0.919 | S. cerevisiae deletion strains, locus YLR262C, strain YPT6 (second series), hits give low values 0.911 | S. cerevisiae deletion strains, locus YLR262C, strain YPT6, hits give low values 1.06 | S. cerevisiae deletion strains, locus YLR268W, strain sec22, hits give low values 1 | S. cerevisiae deletion strains, locus YLR320W, strain mms22, hits give low values 0.929 | S. cerevisiae deletion strains, locus YLR330W, strain CHS5, hits give low values 1.01 | S. cerevisiae deletion strains, locus YLR342W, strain FKS1 (second series), hits give low values 0.996 | S. cerevisiae deletion strains, locus YLR342W, strain FKS1, hits give low values 0.952 | S. cerevisiae deletion strains, locus YLR357W, strain rsc2, hits give low values 0.948 | S. cerevisiae deletion strains, locus YLR370C, strain arc18, hits give low values 0.992 | S. cerevisiae deletion strains, locus YLR371W, strain rom2, hits give low values 1.04 | S. cerevisiae deletion strains, locus YLR384C, strain iki3, hits give low values 0.992 | S. cerevisiae deletion strains, locus YLR418C, strain cdc73, hits give low values 1.01 | S. cerevisiae deletion strains, locus YML016C, strain PPZ1, hits give low values 1.01 | S. cerevisiae deletion strains, locus YML032C, strain rad52, hits give low values 1.02 | S. cerevisiae deletion strains, locus YML124C, strain tub3, hits give low values 1.02 | S. cerevisiae deletion strains, locus YMR078C, strain ctf18, hits give low values 1.03 | S. cerevisiae deletion strains, locus YMR125W, strain sto1, hits give low values 0.957 | S. cerevisiae deletion strains, locus YMR129W, hits give low values 0.982 | S. cerevisiae deletion strains, locus YMR205C, strain PFK2, hits give low values 0.96 | S. cerevisiae deletion strains, locus YMR223W, strain ubp8, hits give low values 1.02 | S. cerevisiae deletion strains, locus YMR231W, strain pep5, hits give low values 0.993 | S. cerevisiae deletion strains, locus YMR263W, strain SAP30, hits give low values 1 | S. cerevisiae deletion strains, locus YMR307W, strain GAS1, hits give low values 1 | S. cerevisiae deletion strains, locus YNL067W, strain RPL9B, hits give low values 1 | S. cerevisiae deletion strains, locus YNL071W, strain lat1, hits give low values 0.949 | S. cerevisiae deletion strains, locus YNL128W, strain TEP1, hits give low values 1.02 | S. cerevisiae deletion strains, locus YNL153C, strain GIM3, hits give low values 1 | S. cerevisiae deletion strains, locus YNL183C, strain NPR1, hits give low values 0.839 | S. cerevisiae deletion strains, locus YNL209W, strain ssb2, hits give low values 0.937 | S. cerevisiae deletion strains, locus YNL233W, strain BNI4, hits give low values 0.971 | S. cerevisiae deletion strains, locus YNL248C, strain rpa49, hits give low values 0.962 | S. cerevisiae deletion strains, locus YNL250W, strain rad50, hits give low values 1.04 | S. cerevisiae deletion strains, locus YNL271C, strain bni1, hits give low values 1.03 | S. cerevisiae deletion strains, locus YNL298W, strain CLA4, hits give low values 1.05 | S. cerevisiae deletion strains, locus YNL307C, strain MCK1, hits give low values 1.02 | S. cerevisiae deletion strains, locus YNL322C, strain KRE1 (second series), hits give low values 0.998 | S. cerevisiae deletion strains, locus YNL322C, strain KRE1, hits give low values 1.01 | S. cerevisiae deletion strains, locus YNR049C, strain mso1, hits give low values 0.982 | S. cerevisiae deletion strains, locus YNR052C, strain pop2, hits give low values 1.03 | S. cerevisiae deletion strains, locus YOL006C, strain TOP1, hits give low values 1.05 | S. cerevisiae deletion strains, locus YOL012C, strain htz1 0.966 | S. cerevisiae deletion strains, locus YOL147C, strain pex11, hits give low values 1.03 | S. cerevisiae deletion strains, locus YOR061W, strain CKA2, hits give low values 1.01 | S. cerevisiae deletion strains, locus YOR069W, strain VPS5, hits give low values 1.01 | S. cerevisiae deletion strains, locus YOR070C, strain gyp1, hits give low values 0.954 | S. cerevisiae deletion strains, locus YOR080W, strain dia2, hits give low values 0.925 | S. cerevisiae deletion strains, locus YOR083W, strain WHI5, hits give low values 0.925 | S. cerevisiae deletion strains, locus YOR106W, strain vam3, hits give low values 0.899 | S. cerevisiae deletion strains, locus YOR136W, strain idh2, hits give low values 1.03 | S. cerevisiae deletion strains, locus YOR144C, strain elg1, hits give low values 1.02 | S. cerevisiae deletion strains, locus YOR184W, strain ser1, hits give low values 1.05 | S. cerevisiae deletion strains, locus YOR265W, strain rbl2, hits give low values 0.968 | S. cerevisiae deletion strains, locus YOR290C, strain snf2, hits give low values 0.916 | S. cerevisiae deletion strains, locus YOR316C, strain cot1, hits give low values 1.02 | S. cerevisiae deletion strains, locus YPL055C, strain LGE1, hits give low values 0.993 | S. cerevisiae deletion strains, locus YPL078C, strain atp4, hits give low values 0.918 | S. cerevisiae deletion strains, locus YPL106C, strain sse1, hits give low values 0.915 | S. cerevisiae deletion strains, locus YPL240C, strain hsp82, hits give low values 0.974 | S. cerevisiae deletion strains, locus YPL241C, strain CIN2, hits give low values 1.01 | S. cerevisiae deletion strains, locus YPR119W, strain clb2, hits give low values 1.02 | S. cerevisiae deletion strains, locus YPR141C, strain kar3, hits give low values 1.03 | S. cerevisiae deletion strains, locus YPR163C, strain tif3, hits give low values 1.02 | S. cerevisiae deletion strains, locus YPR167C, strain met16, hits give low values 1.03 | S. cerevisiae deletion strains, strain wtn01, hits give low values 1.02 | S. cerevisiae strains, strain wild type, hits give low values 1
active: S. cerevisiae deletion strains, locus YLL001W, strain dnm1, hits give low values 0.81 | S. cerevisiae deletion strains, locus YLR027C, strain aat2, hits give low values 0.918 | S. cerevisiae deletion strains, locus YLR113W, strain HOG1, hits give low values 0.75 | S. cerevisiae deletion strains, locus YLR221C, strain rsa3, hits give low values 0.865 | S. cerevisiae deletion strains, locus YML120C, strain ndi1, hits give low values 0.895 | S. cerevisiae deletion strains, locus YMR058W, strain fet3, hits give low values 0.828 | S. cerevisiae deletion strains, locus YOR001W, strain rrp6, hits give low values 0.857 | S. cerevisiae deletion strains, locus YOR231W, strain MKK1, hits give low values 0.816 | S. cerevisiae deletion strains, locus YOR270C, strain vph1, hits give low values 0.729 | S. cerevisiae deletion strains, locus YPL051W, strain arl3, hits give low values 0.877 | S. cerevisiae deletion strains, locus YPL256C, strain CLN2, hits give low values 0.808
